Source: PubChem
esBAF inh: blocks esBAF chromatin remodeling in mouse ES cells; AID 602393; actives 2% (n = 350,000); Bmi1-luciferase knock-in reporter, 24 h; 100% = twice the neutral-well signal; reporter increase, % at 12.5 µM; in the data active = activation above about 40%; inconclusive = no clear call, values can overlap the other calls;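 also: 0% = median of the plate's neutral control wells and 100% = double that signal; a rise in the Bmi1 reporter signal indicates esBAF inhibition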
HSF1 inhib: HSF1 inhibition | NIH3T3-HGL HSE-luciferase, MG132-induced, luminescence 8 h; active compounds read low | activity change, negative = inhibition, % at 7.5 µM (by protocol) | actives 0.77% (n = 300,000);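 active = more than half of replicate wells show activity change below -50%, luminescence cut by over half; inconclusive = some wells, but at most half, below -50%; inactive = no replicate well below -50%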;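 also: luciferase reports HSF-1 transcriptional activity via heat shock element; 0% = median of DMSO wells and -100% = zero luminescence signal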
Wnt bcat act: activates Wnt/beta-catenin signaling in a reporter cell assay. activator, plate reader. activation, % at 9.35 µM. actives 1.2% (n = 300,000); in the data active = activation above about 30%, passing the limit was not always enough; inconclusive = no clear call, values can overlap the other calls;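 also: 0% = neutral control wells and 100% = positive control wells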
HSF-1 act: increases HSF-1 driven luciferase reporter signal; NIH3T3-HGL HSF-1 luciferase reporter, MG132, 8 h; 100% = twice DMSO control signal; activation, % at 9 µM; actives 1.7% (n = 300,000); AID 504408;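 active = mean replicate activation of at least 50% with a set share of replicates each reaching 50%; inconclusive = only one of those two conditions met; inactive = mean below 50% and too few replicates reaching it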;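 also: 0% = median of the neutral control wells and 100% = twice that signal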
MITF TRPM1 HTS: increases MITF-driven TRPM1 promoter luciferase signal | SK-MEL-5 TRPM1-promoter luciferase, 24 h; % of positive control, neutral wells = 0 | activation, % at 12.5 µM | actives 0.75% (n = 300,000) | AID 588334;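 active = mean activation of at least 80% with every replicate also reaching 80%; inconclusive = mean reaches 80% but some replicate falls short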;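 also: 0% = neutral control wells and 100% = parthenolide positive control wells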
The depositor's hits bear a star; ? = inconclusive; · = not tested or not shown. An excerpt weighted towards active compounds, which were near 3.9% of everything screened.

SMILES | esBAF inh | HSF1 inhib | Wnt bcat act | HSF-1 act | MITF TRPM1 HTS
COc1ccccc1N1C(=O)S/C(=C\c2cc(C)n(C)c2C)C1=O | · | 10 | 27 | 54* | 66
Cc1ccc(C2=N/C(=C\N3CCCCC3)C(=O)O2)cc1 | 36 | 21 | 63* | 63* | ?
O=C(O)[C@@H]1[C@@H](CO)[C@@H]2Cn3c(ccc(-c4cncnc4)c3=O)[C@@H]2N1C(=O)C1CCCCC1 | 4 | · | · | · | ·
CCOC(=O)C1=NN(C(=O)Cc2ccccc2)C(O)(c2ccc(Cl)cc2)C1 (centres undefined) | -1 | 7 | -2 | 32 | 6
CSc1cccc(NC(=O)c2sc3nc4n(c(=O)c3c2C)CCC4)c1 | 54* | 44 | 18 | 64* | ?
O=C(Nc1ccccc1Cl)OC1CCCCC1 | 56* | 9 | 5 | 25 | 71
CCC(=NNS(=O)(=O)c1ccc(C)cc1)c1ccccc1 | 1 | · | -6 | · | ·
COc1ccc2[nH]c(=O)c3c(c2c1)OC(C)(C)C=C3 | -3 | -26 | -8 | -31 | ·
N/C(=N\N=C\c1cccc(O)c1)c1nonc1N | -7 | 16 | 14 | 49 | 7
C[C@@H]1CCCCO[C@H](CN(C)Cc2ccccc2)[C@@H](C)CN([C@@H](C)CO)C(=O)c2cc(NS(=O)(=O)c3ccc(Cl)cc3)ccc2O1 | -3 | · | · | · | ·
O=C(Nc1ccc2c(c1)OCCO2)N1CCN(c2ccc(F)cc2)CC1 | 24 | -58* | 4 | -60 | 0
CC(=O)c1ccc(OCc2cc(C(=O)N3CCOCC3)no2)cc1 | 61* | 19 | 16 | 37 | 65
Oc1ccc(Cl)cc1-c1cc(-c2cccc(Br)c2)n[nH]1 | 17 | 4 | · | 2 | ·
N#C/C(=C\c1ccccc1[N+](=O)[O-])C(=O)NC1CCCCC1 | · | -1 | -5 | 9 | 7
COc1ccc(NC(=O)N(C)C[C@@H]2Oc3c(NC(=O)c4cc(C)nn4C)cccc3C(=O)N([C@H](C)CO)C[C@H]2C)cc1 | 0 | · | · | · | ·
Cc1cc2[nH]c(=O)c3ccccc3n2n1 | -7 | 29 | -4 | 54* | -3
CCCc1ccc2oc(C(=O)N3CCC(O)CC3)c(C)c2c1 | ? | 14 | 0 | 22 | 55
COc1ccc(C(=O)Cc2cc(OC)c(OC)cc2[N+](=O)[O-])c(OC)c1 | 52* | 9 | 11 | 11 | 30
Cc1ccc(S(=O)(=O)N2CC[C@H]3[C@H](CO)Nc4ccc(Br)cc4[C@H]32)cc1 | 2 | · | · | · | ·
CCC(=O)NC(=S)Nc1ccc(S(=O)(=O)N2CCN(C)CC2)cc1 | · | 25 | 10 | 79* | 3
COc1ccccc1NC(=O)c1ccc(N2CC3CC(C2)c2cccc(=O)n2C3)c(NC(=O)c2ccncc2)c1 (centres undefined) | 4 | -57* | -2 | -66 | 1
CCC(=O)NCCc1nc2cc(NC(=O)c3ccc(F)cc3)ccc2n1C | 39 | 5 | 29 | 30 | 93*
Cn1ncc2c(O/N=C(\N)c3ccc(C(C)(C)C)cc3)ncnc21 | · | -92* | · | -93 | ·
COc1ccccc1-c1ccc2n(c1=O)C[C@H]1[C@H](CO)[C@@H](C(=O)Nc3nccs3)N(CC3CC3)[C@@H]21 | 0 | · | · | · | ·
Cc1ccc(NC(=O)C2CCCN2S(=O)(=O)c2ccc3c(c2)n(C)c(=O)c(=O)n3C)cc1C (centres undefined) | -2 | -53* | -3 | -65 | 0
SMILES | esBAF inh | HSF1 inhib | Wnt bcat act | HSF-1 act | MITF TRPM1 HTS
CCOc1ccc(C(=O)N(CC)CC(=O)Nc2ccc3c(c2)OCCO3)cc1 | ? | · | -3 | · | ·
CCSc1nnc(NC(=O)c2ccc3c(c2)OCO3)s1 | 14 | 8 | · | 30 | 63
CCCNC(=O)Nc1ccc2c(c1)C(=O)N(C)[C@H]1CC[C@H](CC(=O)O)O[C@H]1CO2 | -7 | · | · | · | ·
O=C(/C=C/Nc1ccc(Oc2ccccc2)cc1)c1ccco1 | · | -16 | 59* | -14 | 75
COC(=O)c1ccc2c(C)c(C3(O)CCCCC3)[nH]c2c1 | 66* | · | 25 | · | 74
O=C(CCCSc1nc2ccccc2[nH]1)N1CCN(c2ccc([N+](=O)[O-])cc2)CC1 | -13 | 23 | · | 73* | -23
COc1ccc(S(=O)(=O)Nc2ccc3c(c2)C(=O)N([C@H](C)CO)C[C@H](C)[C@H](CN(C)S(=O)(=O)c2c(C)noc2C)O3)cc1 | -1 | · | · | · | ·
C[C@@H]1CN([C@H](C)CO)S(=O)(=O)c2ccc(C#CC3(O)CCCC3)cc2O[C@@H]1CN(C)C(=O)Nc1ccccc1 | -4 | · | · | · | ·
COc1cc2[nH]c(=S)nc(NCc3cccs3)c2cc1OC | -5 | 61 | 5 | 123* | -2
